The source of these data is PubChem BioAssay (NCATS).

Records with an inconclusive call do not appear. Entries that show only a call come without a potency. Unmarked numbers belong to inactive results. Activity calls are given as the source filed them. The call rests on the fitted dose curve; in most records, active means well fitted inhibition curve with a large enough effect; inconclusive means small, poorly fitted or top-dose-only effect; inactive means flat fitted curve, though single readings scatter.

The target in this assay is Phospholipid hydroperoxide glutathione peroxidase GPX4 (Homo sapiens) (UniProt P36969). Kind of assay: Primary qHTS Assay for Inhibitors of Recombinant Selenoprotein Glutathione Peroxidase 4 (GPX4) (AID 1845192). Further: nearly all actives have a fitted effect of over 65% in size. Conditions: recombinant GPX4, GR-coupled NADPH fluorescence, 15 min; series mostly up to 50 µM. From the text: Assay Provider: Elias S.J. Arner MD PhD.
Sequence of Phospholipid hydroperoxide glutathione peroxidase GPX4 (Homo sapiens) (P36969 whole entry, looked up): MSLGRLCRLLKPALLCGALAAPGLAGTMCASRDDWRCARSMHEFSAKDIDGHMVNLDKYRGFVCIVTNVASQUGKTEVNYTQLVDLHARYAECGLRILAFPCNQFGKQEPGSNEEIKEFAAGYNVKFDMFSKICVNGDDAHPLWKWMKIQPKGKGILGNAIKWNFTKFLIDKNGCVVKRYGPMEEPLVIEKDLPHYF
Department of Medical Biochemistry and Biophysics
Karolinska Institutet, Solna, Stockholm, Sweden
Selenoprotein glutathione peroxidases (GPX), like the ubiquitously expressed GPX1 and the ferroptosis modulator GPX4, enact their antioxidant activities by reducing hydroperoxides using glutathione. […] GPX1 and GPX4 inhibitors have thus shown promise as anti-cancer agents. Existing inhibitors are often promiscuous, or modulate GPX activity only indirectly, so novel direct inhibitors identified through screening against GPX1 and GPX4 could be valuable. Here, we developed optimized glutathione reductase (GR)-coupled GPX assays for the biochemical high-throughput screen (HTS) of almost 12,000 compounds with known mechanisms of action. Initial hits were triaged using a GR counter-screen, assessed for isoform specificity using a separate GPX2 assay, and were assessed for general selenocysteine-targeting activity using a thioredoxin reductase (TXNRD1) assay. With this suite of assays, we identified novel GPX1/GPX2- and GPX4-specific inhibitors and can here present a validated pipeline for future discovery research for selenoprotein-targeting agents.
SEQUENCE No. (e.g., 1, 2, 3, etc.); […] (e.g., Cells, Incubation, Reagent, etc.); VALUE; DESCRIPTION.
1; Reagent 1; 3 uL; 333.33 nM GPx4 enzyme or no enzyme control in 1536-well, black, solid Greiner assay plate.
2; Compound; 25 nL; Kalypsis pin tool (Wako USA) equipped with a 1536-well pin head.
3; Incubation; 30 min; room temperature.
4; Reagent 2; 1 uL; 500 nM GR, 5 mM GSH, 2.5 mM NADPH solution
5; Reagent 3; 1 uL; 2.5 mM CHP in 50% EtOH.
6; Detection; Fluorescence; ViewLux microplate reader, excitation 340 nm and emission 450 nm.
7; Incubation; 15 min; room temperature.
8; Detection; Fluorescence; ViewLux microplate reader, excitation 340 nm and emission 450 nm.
NOTES (numbers refer to Sequence numbers above)
1. 3 µL of 333.33 nM GPX4 and 0.016% BSA in assay buffer (50 mM Tris-HCl, 2 mM EDTA (pH 7.5), 150 mM NaCl) was added to columns 3-48 of 1536-well plates using a BioRAPTR Flying Reagent Dispenser (Let's Go Robotics (LGR), Carlsbad, CA). A no-enzyme control (0.01% BSA in TES assay buffer) was added to columns 1-2.
2. 25 nL, library and DMSO controls were added to each well with a pin tool (Kalypsys).
3. The assay plates were incubated for 30 minutes at room temperature.
4. 1 µL of master mix (500 nM glutathione reductase (GR), 5 mM reduced glutathione (GSH), 2.5 mM NADPH in assay buffer) was added.
5. 1 µL of cumene hydroperoxide (CHP) ([2.5 mM] in 50% EtOH) was then added within 5 minutes to initiate the reaction. Final concentrations were: 200 nM GPX4, 1 mM GSH, 0.5 mM CHP, 0.5 mM NADPH, 100 nM GR, 0.01% BSA.
6. Initial fluorescence readout (t=0) at 340/450 nm was measured using a ViewLux multimodal detector (PerkinElmer, Waltham, MA).
8. Endpoint fluorescence readout (t=15) at 340/450 nm was measured 15 min after room temperature incubation.
In general terms: In qHTS, concentration-response curves come from the screen itself.
Turning to `CC(=O)OCC(=O)[C@@]1(OC(C)=O)[C@@H](C)C[C@H]2[C@@H]3C[C@H](F)C4=CC(=O)C=C[C@]4(C)[C@@]3(F)[C@@H](O)C[C@@]21C`, the Potency entry is “inactive”.
Same read-out and setting: the same measure for `OC[C@H]1O[C@@H](n2cnc3c(=S)nc[nH]c32)[C@H](O)[C@@H]1O`: “inactive”; for `O=C(O)CNC(=O)c1ccccc1`: “inactive”; for `N[C@@H](CCC(=O)N[C@@H](CS)C(=O)NCC(=O)O)C(=O)O`: “inactive”.
Take `CCCCS(=O)(=O)N[C@@H](Cc1ccc(OCCCCC2CCNCC2)cc1)C(=O)O`: the Potency entry is “inactive”.
On the same count and under the same terms, the same measure for `CC(C)N=C(N)/N=C(\N)Nc1ccc(Cl)cc1`: “inactive”; for `COc1cccc2c1C(=O)c1c(O)c3c(c(O)c1C2=O)C[C@@](O)(C(=O)CO)C[C@@H]3O[C@H]1C[C@H](N)[C@H](O)[C@H](C)O1`: “inactive”.
For the molecule `COC(=O)[C@H]1[C@H]2C[C@H]3c4[nH]c5ccccc5c4CCN3C[C@H]2CC[C@@H]1O`, the Potency result is “inactive”.
`O=C1c2ccccc2C(=O)C1c1ccccc1`: the Potency result was “inactive”.
As for `C[C@]12CC[C@@H]3c4ccc(O)cc4CC[C@H]3[C@@H]1C[C@@H](O)[C@@H]2O`, the Potency result is “inactive”.
Turning to `C[C@@H](CN(C)C)CN1c2ccccc2Sc2ccccc21`, the Potency result was “inactive”.
As for `OC[C@H]1O[C@H](O[C@]2(CCl)O[C@H](CCl)[C@@H](O)[C@@H]2O)[C@H](O)[C@@H](O)[C@H]1Cl`, the Potency entry is “inactive”.
For `Cc1ccnc(NS(=O)(=O)c2ccc(N)cc2)n1`, the Potency entry was “inactive”.
Take `CCn1cc(C(=O)O)c(=O)c2cnc(N3CCCC3)nc21`: the activity change, negative = inhibition was -6.64% [at 9.73 µM].
As for `CC(C)=CCC1C(=O)N(c2ccccc2)N(c2ccccc2)C1=O`, the Potency result was “inactive”.
For `CCOC(=O)[C@H](CCc1ccccc1)N[C@@H](C)C(=O)N1Cc2ccccc2C[C@H]1C(=O)O`, the Potency entry was “inactive”.
Take `CC(=O)Oc1ccc(C(c2ccc(OC(C)=O)cc2)c2ccccn2)cc1`: the Potency result was “inactive”.
The same measure, in the same setting: the same measure for `COc1cccc(CCc2ccccc2OCC(CN(C)C)OC(=O)CCC(=O)O)c1` (stereo not given): “inactive”; for `CC[C@H](C)C(=O)O[C@H]1CCC=C2C=C[C@H](C)[C@H](CC[C@@H]3C[C@@H](O)CC(=O)O3)[C@H]21`: “inactive”.
Consider `Cc1ncc(CSSCc2cnc(C)c(O)c2CO)c(CO)c1O`, for which the Potency result was “inactive”.
As for `Nc1cc(Cl)c(NC2=NCCN2)c(Cl)c1`, the Potency result was “inactive”.
Still for that read-out and setting: the same measure for `Cc1ccccc1C(=O)Nc1ccc(C(=O)N2CCCC(N(C)C)c3ccccc32)cc1` (stereo not given): “inactive”; for `O=C(O)c1cc2cc(Cc3cccnc3)ccc2o1`: “inactive”.
Still for that read-out and setting: the same measure for `C[C@H]1C[C@H]2[C@@H]3CCC4=CC(=O)C=C[C@]4(C)[C@@]3(Cl)[C@@H](O)C[C@]2(C)[C@@]1(O)C(=O)CO`: “inactive”; for `Cc1ccc(Nc2c(F)cccc2Cl)c(CC(=O)O)c1`: “inactive”.
For the molecule `COC(=O)[C@@H]1CC2=CC(=O)CC[C@]2(C)[C@@]23O[C@@H]2C[C@@]2(C)[C@@H](CC[C@@]24CCC(=O)O4)[C@H]13`, the Potency entry is “inactive”.
On to `CC(=O)Nc1c(I)cc(I)c(C(=O)O)c1I`, for which the Potency entry is “inactive”.
On the same count and under the same terms, the same measure for `C/C=C/c1ccc(OC)cc1`: “inactive”; for `CN(C)CCCOc1nn(Cc2ccccc2)c2ccccc12`: “inactive”; for `CC[C@@H](CO)NCCN[C@@H](CC)CO`: “inactive”.
Take `Cc1nc2n(c(=O)c1CCN1CCC(c3noc4cc(F)ccc34)CC1)CCC[C@H]2O`: the Potency result is “inactive”.
On the same count and under the same terms, the same measure for `C[C@H](O)C(=O)Nc1c(I)c(C(=O)NC(CO)CO)c(I)c(C(=O)NC(CO)CO)c1I`: “inactive”; for `COc1ccc(C2C(=O)c3ccccc3C2=O)cc1`: “inactive”.
As to `C[C@@H]1C(=O)NC2=Nc3cccc(Cl)c3CN21`, the Potency result was “inactive”.
For `Cc1onc(-c2c(Cl)cccc2Cl)c1C(=O)N[C@@H]1C(=O)N2[C@@H]1SC(C)(C)[C@@H]2C(=O)O`, the Potency entry is “inactive”.
Consider `CC[N+](CC)(CCNC(=O)C(=O)NCC[N+](CC)(CC)Cc1ccccc1Cl)Cc1ccccc1Cl`, for which the Potency result is “inactive”.
Consider `CC(=O)OCC(=O)[C@@]12N=C(C)O[C@@H]1C[C@H]1[C@@H]3CCC4=CC(=O)C=C[C@]4(C)[C@H]3[C@@H](O)C[C@@]12C`, for which the Potency entry was “inactive”.
For `OC[C@@H](O)[C@@H](O[C@@H]1O[C@H](CO)[C@H](O)[C@H](O)[C@H]1O)[C@H](O)[C@@H](O)CO`, the Potency entry was “inactive”.
Regarding `CCCC1O[C@@H]2C[C@H]3[C@@H]4CCC5=CC(=O)C=C[C@]5(C)[C@H]4[C@@H](O)C[C@]3(C)[C@]2(C(=O)CO)O1` (stereo not given in full), the Potency entry is “inactive”.
For the molecule `NC(=NCCCCCCN=C(N)/N=C(\N)Nc1ccc(Cl)cc1)/N=C(\N)Nc1ccc(Cl)cc1`, the Potency entry was “inactive”.
